# Assay results from PubChem BioAssay (NCATS).
# Records with an inconclusive call do not appear. Where a call stands in place of a potency, no number is given. The source made the active and inactive calls. Unless noted, the call rests on the fitted dose curve; in most records, active means well fitted curve in the direction sought with a large enough effect; inconclusive means small, poorly fitted or top-dose-only effect, or another doubt; inactive means no such curve, though single readings can be large; an effect the other way counts as inactive or inconclusive.
# Key:
# [1] = A High-Content qHTS Against Drug Library for the Identification of Small Molecules that Inhibit DYT1 Early Onset Primary Dystonia-Associated Cell Pathology (AID 1645839; calls by dose curve; further: potency means the concentration at half of the fitted maximal effect); conditions: HEK293 Flp-In EGFP-delE TorsinA, punctate imaging, 48 h; series mostly up to 46.1 µM
# Outline: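 Flp-In T-REx 293 cells with tetracycline-inducible EGFP-delE hTOR1A (WT EGFP-hTOR1A as reference), 800 cells/well; compound added with tetracycline, 48 h at 37 C. Fixed, permeabilized cells imaged; %pathology (punctate TorsinA) primary, cell count counterscreen.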
# [2] = molecular target: Cytochrome P450 2D6 (Homo sapiens) (UniProt P10635); experiment: Cytochrome P450 family 2 subfamily D member 6 (CYP2D6) small molecule antagonists: luciferase biochemical (cell-free) qHTS assay (AID 1645840; active means well fitted curve in the direction sought with a large enough effect in the repeat runs; an effect the other way counts as inactive or inconclusive; further: nearly all actives have a fitted effect of over 55% in size); conditions: P450-Glo CYP2D6 enzyme, luciferin luminescence, 1 h; series mostly up to 57.4 µM
# Outline: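 P450-Glo luminescent screen: recombinant CYP2D6 enzyme–proluciferin substrate mix preincubated with compound 10 min at room temperature, then NADPH regeneration added for 1 h at room temperature. Detection reagent added for 20 min; luciferin light read as relative luminescence units.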
# [3] = Primary qHTS for small molecule stabilizers of the endoplasmic reticulum resident proteome: Secreted ER Calcium Modulated Protein (SERCaMP) assay (AID 1508630); conditions: SH-SY5Y GLuc-SERCaMP (Gaussia luciferase released on ER calcium loss) secretion, thapsigargin, luminescence; series mostly up to 38.4 µM
# Outline: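 GLuc-SERCaMP-expressing SH-SY5Y cells, pretreated 16 h with compound, are challenged with thapsigargin to empty ER calcium stores; after 4 h, coelenterazine is added directly to the medium and luminescence is imaged.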
# Papain (Carica papaya) = Papain (Carica papaya) (UniProt P00784); experiment: Primary qHTS assay for inhibitors of the protease papain (AID 1645873); conditions: papain Z-FR-AMC cleavage, AMC fluorescence; series mostly up to 49.8 µM;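 further: papain turnover of Z-FR-AMC read as the AMC fluorescence gain over 10 min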
# [4] = molecular target: Cytochrome P450 2C9 (Homo sapiens) (UniProt P11712); experiment: Cytochrome P450 family 2 subfamily C member 9 (CYP2C9) small molecule antagonists: luciferase biochemical (cell-free) qHTS assay (AID 1645842; active means well fitted curve in the direction sought with a large enough effect in the repeat runs; an effect the other way counts as inactive or inconclusive; further: nearly all actives have a fitted effect of over 55% in size; further: potency means the concentration at half of the fitted maximal effect); conditions: P450-Glo CYP2C9 enzyme assay, luciferin luminescence; series mostly up to 57.4 µM
# Outline: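 Luminescence, after 20 min with luciferin detection reagent, reflected CYP2C9 turnover during a 1 h NADPH-driven reaction at 37C. Enzyme-substrate mix contained 0.4% bovine serum albumin and was preincubated with compound 10 min at room temperature.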
# [5] = molecular target: Cytochrome P450 3A4 (Homo sapiens) (UniProt P08684); experiment: Cytochrome P450 family 3 subfamily A member 4 (CYP3A4) small molecule antagonists: luciferase qHTS assay (AID 1645841; active means well fitted curve in the direction sought with a large enough effect in the repeat runs; an effect the other way counts as inactive or inconclusive; further: nearly all actives have a fitted effect of over 45% in size); conditions: P450-Glo CYP3A4 enzyme assay, luciferin luminescence; series mostly up to 57.4 µM
# Outline: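 P450-Glo CYP3A4 enzyme with proluciferin substrate preincubated 10 min with compound at room temperature, then NADPH regeneration 1 h. Luciferin detection reagent added for 20 min; luminescence recorded. Ketoconazole positive control.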
# [6] = molecular target: N-terminal Xaa-Pro-Lys N-methyltransferase 1 (Homo sapiens) (UniProt Q9BV86); experiment: Confirmatory qHTS for Inhibitors of N-terminal methyltransferase 1 (NTMT1): MTaseGlo Assay (AID 1645874); conditions: NTMT1 enzyme, MTase-Glo SAH luminescence; series mostly up to 100 µM;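 further: luminescence from SAH made as NTMT1 methylates SPKRIA peptide using SAM; nearly all actives have a fitted effect of over 65% in size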
# Outline: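 Preincubation of NTMT1 (125 nM) plus SAM (100 uM) with test compounds lasted 15 min; methylation of 1 uM SPKRIA then proceeded 30 min in the dark at room temperature. Luciferase signal reported SAH produced.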
# Chain of Papain (Carica papaya) (P00784 whole entry, looked up): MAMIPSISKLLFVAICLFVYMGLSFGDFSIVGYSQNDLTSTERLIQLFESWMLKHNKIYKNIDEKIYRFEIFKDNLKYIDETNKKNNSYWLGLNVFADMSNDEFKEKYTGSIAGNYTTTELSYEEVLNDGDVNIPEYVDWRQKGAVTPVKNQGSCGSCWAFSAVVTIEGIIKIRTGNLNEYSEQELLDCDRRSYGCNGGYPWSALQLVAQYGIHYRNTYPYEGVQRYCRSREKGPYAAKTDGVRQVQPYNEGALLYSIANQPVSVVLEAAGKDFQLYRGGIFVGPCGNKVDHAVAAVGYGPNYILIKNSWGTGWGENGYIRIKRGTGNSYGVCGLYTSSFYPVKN
# Chain of Cytochrome P450 2D6 (Homo sapiens) (P10635 whole entry, looked up): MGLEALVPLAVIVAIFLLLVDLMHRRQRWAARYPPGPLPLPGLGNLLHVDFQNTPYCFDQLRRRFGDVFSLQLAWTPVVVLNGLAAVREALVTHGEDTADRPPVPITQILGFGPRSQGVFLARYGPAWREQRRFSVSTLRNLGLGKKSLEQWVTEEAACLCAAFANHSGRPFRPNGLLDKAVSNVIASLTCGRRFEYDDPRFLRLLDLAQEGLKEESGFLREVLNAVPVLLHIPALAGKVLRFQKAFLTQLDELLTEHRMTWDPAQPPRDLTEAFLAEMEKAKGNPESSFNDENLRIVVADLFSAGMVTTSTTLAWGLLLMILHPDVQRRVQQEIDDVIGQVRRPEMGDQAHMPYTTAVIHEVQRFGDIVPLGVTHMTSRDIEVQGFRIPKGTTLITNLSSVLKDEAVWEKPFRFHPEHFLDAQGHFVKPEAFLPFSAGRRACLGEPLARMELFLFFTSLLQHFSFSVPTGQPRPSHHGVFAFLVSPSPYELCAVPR
# Chain of Cytochrome P450 3A4 (Homo sapiens) (P08684 whole entry, looked up): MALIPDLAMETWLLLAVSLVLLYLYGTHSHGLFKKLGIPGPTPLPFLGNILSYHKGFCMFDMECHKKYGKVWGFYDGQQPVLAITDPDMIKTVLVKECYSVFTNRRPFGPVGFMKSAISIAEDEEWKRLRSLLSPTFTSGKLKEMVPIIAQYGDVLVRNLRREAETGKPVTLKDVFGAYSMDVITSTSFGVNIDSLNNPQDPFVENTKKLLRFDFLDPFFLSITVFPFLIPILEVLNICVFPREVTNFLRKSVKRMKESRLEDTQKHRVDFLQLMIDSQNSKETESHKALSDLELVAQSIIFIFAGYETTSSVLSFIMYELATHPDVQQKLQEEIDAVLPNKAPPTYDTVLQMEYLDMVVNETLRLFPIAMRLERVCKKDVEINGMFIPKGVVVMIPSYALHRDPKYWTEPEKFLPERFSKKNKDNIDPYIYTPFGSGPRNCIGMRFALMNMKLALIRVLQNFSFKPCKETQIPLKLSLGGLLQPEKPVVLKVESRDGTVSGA
# Chain of Cytochrome P450 2C9 (Homo sapiens) (P11712 whole entry, looked up): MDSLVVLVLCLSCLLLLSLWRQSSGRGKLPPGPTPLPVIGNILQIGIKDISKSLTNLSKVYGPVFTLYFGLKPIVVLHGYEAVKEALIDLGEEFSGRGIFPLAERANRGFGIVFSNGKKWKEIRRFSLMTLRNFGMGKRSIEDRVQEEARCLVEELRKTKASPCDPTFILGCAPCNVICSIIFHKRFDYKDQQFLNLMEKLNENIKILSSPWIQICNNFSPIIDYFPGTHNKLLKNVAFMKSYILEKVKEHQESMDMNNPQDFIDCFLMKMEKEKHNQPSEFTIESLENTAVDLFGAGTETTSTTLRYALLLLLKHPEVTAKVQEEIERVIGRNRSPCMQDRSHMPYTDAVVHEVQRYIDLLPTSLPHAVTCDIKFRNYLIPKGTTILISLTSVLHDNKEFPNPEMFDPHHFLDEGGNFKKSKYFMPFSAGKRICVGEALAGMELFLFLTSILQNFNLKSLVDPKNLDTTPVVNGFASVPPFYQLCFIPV
# Chain of N-terminal Xaa-Pro-Lys N-methyltransferase 1 (Homo sapiens) (Q9BV86 whole entry, looked up): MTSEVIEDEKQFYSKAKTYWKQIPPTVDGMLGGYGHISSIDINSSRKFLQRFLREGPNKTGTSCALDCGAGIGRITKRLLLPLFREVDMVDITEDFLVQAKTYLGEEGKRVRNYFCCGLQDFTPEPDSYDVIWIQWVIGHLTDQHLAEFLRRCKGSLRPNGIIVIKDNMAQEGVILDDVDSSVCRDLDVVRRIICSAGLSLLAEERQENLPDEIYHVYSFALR
smiles,measurement,setting,value
CCCC(=O)Nc1ccc(OCC(O)CNC(C)C)c(C(C)=O)c1 (stereo not drawn),Potency,[1],inactive
same,Potency,[2],inactive
CC(=O)O[C@H]1C[C@@H]2CC[C@@H]3[C@H](CC[C@@]4(C)[C@H]3C[C@H]([N+]3(C)CCCCC3)[C@@H]4OC(C)=O)[C@@]2(C)C[C@@H]1[N+]1(C)CCCCC1,Potency,[3],inactive
same,Potency,Papain (Carica papaya),inactive
Cc1ccc(Nc2c(F)cccc2Cl)c(CC(=O)O)c1,Potency,[1],inactive
COC(=O)[C@H]1[C@H]2C[C@H]3c4[nH]c5ccccc5c4CCN3C[C@H]2CC[C@@H]1O,Potency,[3],inactive
same,Potency,Papain (Carica papaya),inactive
COc1cc2c(cc1O)CC[C@@H]1[C@@H]2CC[C@]2(C)[C@@H](O)CC[C@@H]12,Potency,[3],inactive
same,Potency,Papain (Carica papaya),inactive
OCc1ccccc1O,Potency,[1],inactive
same,Potency,[2],inactive
same,Potency,[4],inactive
CCN1CCCC1=O,Potency,[1],inactive
same,Potency,[2],inactive
same,Potency,[4],inactive
CNC(=O)CN(CCN(CCN(CC(=O)[O-])CC(=O)NC)CC(=O)[O-])CC(=O)[O-].O.[Gd+3],Potency,[1],inactive
same,Potency,[2],inactive
same,outcome,[5],inactive
same,Potency,[4],inactive
COc1cc(C=C2CCC/C(=C\c3ccc(O)c(OC)c3)C2=O)ccc1O,Potency,[1],7.08 µM (active)
CC(C)COC(=O)OCN1C(=O)CN(CCN2CC(=O)N(COC(=O)OCC(C)C)C(=O)C2)CC1=O,Potency,[3],inactive
same,Potency,Papain (Carica papaya),inactive
CC(C)COC(=O)c1ccc(N)cc1,Potency,[1],inactive
CC1(C)O[C@@H]2C[C@H]3[C@@H]4CCC5=CC(=O)CC[C@]5(C)[C@@]4(F)[C@@H](O)C[C@]3(C)[C@]2(C(=O)CCl)O1,Potency,[1],inactive
same,Potency,[2],inactive
same,Potency,[4],8.71 µM (active)
CCCn1c(=O)[nH]c(=O)c2[nH]cnc21,Potency,[3],inactive
same,Potency,Papain (Carica papaya),inactive
CN1CCC(=C2c3ccccc3Sc3ccccc32)CC1,outcome,[5],inactive
CCOC(=O)COc1ccc2c(C)c(CCN(CC)CC)c(=O)oc2c1Cl,outcome,[5],inactive
C[C@@H]1C(=O)NC2=Nc3cccc(Cl)c3CN21,Potency,Papain (Carica papaya),inactive
CC(CCc1ccccc1)NCC(O)c1ccc(O)c(C(N)=O)c1 (stereo not drawn),Potency,Papain (Carica papaya),inactive
COC(=O)C1=C(C)NC(C)=C(C(=O)O[C@@H]2CCCN(Cc3ccccc3)C2)[C@@H]1c1cccc([N+](=O)[O-])c1,Potency,[6],inactive
